# In the OligoGym collection:
# Molecular target: COMMD1
# Test: pooled miR-30 sensor sort-seq; sequence = guide strand
# Settings: shRNA
# Note: reference of the scale not given here.
row,Sequence,sensor-assay potency score (higher = more potent)
1,TTTGACCTCATCAAATTCCAAA,-0.935
2,TTTCAACAACTCCAACTCCTTC,-0.622
3,TTTGTCTTGTGGCTCTTCCAGA,-0.37
4,TATAATGGCAACAGGTGTGTGT,0.267
5,TTCTTCTACCTCTGACAGCGTC,-0.845
6,TTGACTGAGACTTGCCATCAAC,-1.5
7,TGATACTTTCTTCTACCTCTGA,-0.273
8,TTTTGTCTTGTGGCTCTTCCAG,-0.915
9,TTTGGAAATGACAGCAGCTTGG,-0.686
10,TTGAGCTGAGTGCCTTGACTGA,-0.799
11,TTCTACCTCTGACAGCGTCTTC,-0.88
12,TTGCCATCAACTCTCCAGCTCA,-1.2

# Molecular target: COMMD8
# Test: as above
# Settings: shRNA
row,Sequence,sensor-assay potency score (higher = more potent)
1,TTCTTTTACATCTAGATGCAGG,-0.776
2,TCAACTGCTGAAATATCTCTTC,-0.0513
3,AATTATTTTGTGAAGAAGCTGC,0.272
4,TATTGCTGCTTTCTCAGCCTGG,-0.453
5,TATTTCTCTTGACAGAGCCTGT,-1.04
6,TTTTACATCTAGATGCAGGCTT,0.949
